Source: PubChem BioAssay
CD11b adhes enh = CD11b/CD18-fibrinogen binding enhancement; P05107+P11215; K562 CD11b/CD18 adhesion to fibrinogen, ATPlite luminescence; activation, % at 10 µM; 0.07% of 93,000 active;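 active means 10 µM primary screen giving 50% or more activity, confirmed by 40% or more on retest at that dose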
CYP2C9 inh = inhibitors of human CYP2C9; P11712; inhibition, % at 5 µM; CYP2C9 Supersomes, luciferin-H conversion, luminescence; 20% of 96,000 active;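 active means blocking of liver enzyme CYP2C9 beyond about 50% at 5 µM, limit read from the data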
CYP2C19 act = increases human CYP2C19 enzyme activity. 96,000 tested, under 10 active. activation factor at 5 µM. recombinant CYP2C19, luciferin-H EGE luminescence; active compounds read high; 0 = fully inhibited enzyme, 1 = untreated enzyme. P33261;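 active means activation factor of at least 2 at 5 µM in the primary screen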;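 further: 0 = wells with 2.5 mM tranylcypromine and 1 = vehicle-only wells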
Target sequence (P33261 whole entry, looked up): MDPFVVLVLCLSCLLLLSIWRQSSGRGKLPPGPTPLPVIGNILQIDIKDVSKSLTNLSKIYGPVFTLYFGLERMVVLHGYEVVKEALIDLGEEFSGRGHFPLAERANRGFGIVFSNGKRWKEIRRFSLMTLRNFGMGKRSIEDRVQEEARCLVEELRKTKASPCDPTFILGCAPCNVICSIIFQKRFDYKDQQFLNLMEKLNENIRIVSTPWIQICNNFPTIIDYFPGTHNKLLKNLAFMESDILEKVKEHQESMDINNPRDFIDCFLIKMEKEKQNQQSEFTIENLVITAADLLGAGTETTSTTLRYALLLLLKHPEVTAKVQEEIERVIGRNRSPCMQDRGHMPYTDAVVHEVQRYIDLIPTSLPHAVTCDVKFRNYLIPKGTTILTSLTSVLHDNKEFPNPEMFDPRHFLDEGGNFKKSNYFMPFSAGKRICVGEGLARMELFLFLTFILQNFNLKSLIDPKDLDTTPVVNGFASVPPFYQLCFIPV
CYP2C9 act = increases human cytochrome P450 2C9 activity. activation factor at 5 µM. AID 1024. recombinant CYP2C9, luciferin-H conversion, luminescence; active compounds read high; factor 1 = untreated enzyme, 0 = blocked. P11712. 1.4% of 96,000 active;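 active means activation factor of 2 or more for CYP2C9 at a 5 µM dose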;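 further: 0 = sulfaphenazole-blocked wells and 1 = vehicle-only wells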
Mac1 fbg inh = inhibitors of human CD11b/CD18 binding to fibrinogen | 0.54% of 93,000 active | inhibition, % at 10 µM | P05107+P11215 | K562 CD11b/CD18 adhesion to fibrinogen, ATPlite luminescence; Mn2+ added to activate the integrin | AID 1497;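 active means primary inhibition of 50% or more at 10 µM, then 40% or more on retest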
CYP2C19 inhib = human CYP2C19 inhibition; P33261; CYP2C19 Supersomes, luciferin-H EGE luminescence, 30 min; inhibition, % at 5 µM; 21% of 96,000 active; AID 778;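 active means CYP2C19 inhibition above a set limit at 5 µM in the primary screen, cut at about 50% in these data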;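 further: plate controls were negative control wells for no effect and 2.5 mM tranylcypromine positive control for full effect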
Starred values were filed as active, the others as inactive. Shown are actives, neighbours in structure and some others; about 28% of the full set was active somewhere.

What do the screens show for `Cc1nc(SCC(=O)NCc2ccco2)c2c3c(sc2n1)CCCC3`?
CD11b adhes enh: -4; CYP2C9 inh: 37; CYP2C19 act: 0.8; CYP2C9 act: 0.6; Mac1 fbg inh: 13; CYP2C19 inhib: 24

How did Cc1[nH]n(-c2ccccc2)c(=O)c1C1(C(F)(F)F)C(=O)N(c2ccccc2)C2=C1C(=O)CC(C)(C)C2 (centres undefined) do in these assays?
CD11b adhes enh: 3; CYP2C9 inh: 73*; CYP2C19 act: 0.8; CYP2C9 act: 0.3; Mac1 fbg inh: -36; CYP2C19 inhib: 20

What do the screens show for `N#CCC(=O)N/N=C1\CCCCC1C1CCCCC1` (centres undefined)?
CD11b adhes enh: 2; Mac1 fbg inh: 11

What do the screens show for `CC(C)[C@H](NC(=O)Nc1ccccc1F)C(=O)O`?
CD11b adhes enh: -1; CYP2C9 inh: -14; CYP2C19 act: 1.2; CYP2C9 act: 1.1; Mac1 fbg inh: 12; CYP2C19 inhib: -18

What do the screens show for `CCn1c(SCC(=O)NCCOC)nc2sc(C)c(C)c2c1=O`?
CD11b adhes enh: 1; CYP2C9 inh: -12; CYP2C19 act: 1.1; CYP2C9 act: 1.1; Mac1 fbg inh: -2; CYP2C19 inhib: -9

What do the screens show for `COC(=O)c1sccc1NC(=O)c1c(C)c(-c2cccc(Cl)c2)nc2ccccc12`?
CD11b adhes enh: 19; Mac1 fbg inh: -14

Results for COc1ccc(/C=C/C(=O)c2ccccc2)cc1Cn1nnc2ccccc21 ?
CD11b adhes enh: -4; Mac1 fbg inh: 23

How did COc1cc(C)nc(Oc2ccc(OCCOc3ccc(C)cc3)nn2)n1 do in these assays?
CD11b adhes enh: -4; CYP2C9 inh: 48; CYP2C19 act: 0.6; CYP2C9 act: 0.5; Mac1 fbg inh: -5; CYP2C19 inhib: 35

What do the screens show for `O=c1c2ccccc2nc2n1CCCCN2`?
CD11b adhes enh: 0; CYP2C9 inh: 16; CYP2C19 act: 0.9; CYP2C9 act: 0.8; Mac1 fbg inh: 0; CYP2C19 inhib: 11

What do the screens show for `COc1ccc(NC(=O)Nc2ccccc2OC)cc1`?
CD11b adhes enh: -6; CYP2C9 inh: 34; CYP2C19 act: 0.1; CYP2C9 act: 0.7; Mac1 fbg inh: -6; CYP2C19 inhib: 87*

What do the screens show for `CCOc1ccc(S(=O)(=O)Nc2ccccc2C(=O)Nc2ccccc2N2CCOCC2)cc1`?
CD11b adhes enh: 5; CYP2C9 inh: 69*; CYP2C19 act: 0.2; CYP2C9 act: 0.3; Mac1 fbg inh: -36; CYP2C19 inhib: 84*

What do the screens show for `CCOc1cccc(C(=O)Nc2ccc(N3CCN(S(C)(=O)=O)CC3)cc2)c1`?
CD11b adhes enh: -3; CYP2C9 inh: 53*; CYP2C19 act: 0.7; CYP2C9 act: 0.5; Mac1 fbg inh: -21; CYP2C19 inhib: 34

What do the screens show for `COc1ccc(-c2noc(CCC(=O)N(C)c3cccc(C)c3)n2)cc1`?
CD11b adhes enh: 0; CYP2C9 inh: 83*; CYP2C19 act: 0.1; CYP2C9 act: 0.2; Mac1 fbg inh: -20; CYP2C19 inhib: 89*

How did CCOc1ccc(OCC)c(NC(=O)CCn2cccc2)c1 do in these assays?
CD11b adhes enh: -2; CYP2C9 inh: 9; CYP2C19 act: 0.8; CYP2C9 act: 0.9; Mac1 fbg inh: 2; CYP2C19 inhib: 22

Results for c1ccc(CCN2CCN(c3ncnc4c3cnn4-c3ccccc3)CC2)cc1 ?
CD11b adhes enh: 8; CYP2C9 inh: 78*; CYP2C19 act: 0.2; CYP2C9 act: 0.2; Mac1 fbg inh: 0; CYP2C19 inhib: 79*

How did Cc1cc(C)nc(SCc2nnc(SCc3ccccc3Cl)o2)n1 do in these assays?
CD11b adhes enh: 0; CYP2C9 inh: -29; CYP2C19 act: 0.2; CYP2C9 act: 1.3; Mac1 fbg inh: -6; CYP2C19 inhib: 78*

How did COc1ccc(N(CC(=O)Nc2ccc3c(c2)OCCO3)S(=O)(=O)c2c(C)noc2C)cc1 do in these assays?
CYP2C9 inh: 26; CYP2C19 act: 0.8; CYP2C9 act: 0.7; CYP2C19 inhib: 20

How did c1ccc(-n2nnnc2-n2nnc3ccccc32)cc1 do in these assays?
CD11b adhes enh: 3; CYP2C9 inh: 36; CYP2C19 act: 0.1; CYP2C9 act: 0.6; Mac1 fbg inh: -20; CYP2C19 inhib: 94*
